RPL19A-GFP yeast = alters RPL19A-GFP fluorescence in TOR pathway yeast screen; S. cerevisiae RPL19A-GFP strain, flow cytometry, 3 h; hits give low values; percent response vs DMSO, % at 10 µM; 0.3% of 330,000 active; AID 2025;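 active = percent response vs DMSO below 50%; inconclusive = fewer than 70 events counted for the yeast strain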;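 note: median channel GFP fluorescence of the barcoded RPL19A-GFP strain; lower means less RPL19A-GFP as with rapamycin TOR inhibition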
MEP2 TOR yeast = modulators of TOR pathway MEP2-GFP in S. cerevisiae. S. cerevisiae MEP2-GFP strain, flow cytometry GFP, 3 h; 100% = DMSO control level. GFP response vs DMSO, % at 10 µM. 0.51% of 330,000 active;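 active = GFP response versus DMSO above a set limit, roughly screen mean plus 3 SD, cut at about 180% in these data; inconclusive = fewer than 70 cells counted for a yeast strain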;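 note: median GFP fluorescence of the barcode-gated MEP2-GFP cells per well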
AGP1-GFP MLPCN = alters AGP1-GFP fluorescence in TOR pathway yeast screen | S. cerevisiae AGP1-GFP multiplex flow cytometry, 3 h; GFP as percent of DMSO wells | GFP response vs DMSO, % at 10 µM | 0.02% of 320,000 active | AID 2066;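 active = GFP response relative to DMSO above a set limit, near screen average plus 3 SD, cut at about 150% in these data; inconclusive = fewer than 70 cells counted for the yeast strain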;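 note: median GFP channel fluorescence of the gated AGP1 strain per well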
LAP4 TOR yeast = alters LAP4-GFP fluorescence in TOR pathway yeast screen | S. cerevisiae LAP4-GFP multiplex, flow cytometry GFP, 3 h; median GFP as percent of DMSO wells | GFP response vs DMSO, % at 10 µM | 0.34% of 320,000 active;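 active = GFP response vs DMSO above a set limit, about the screen mean plus 3 SD, cut at about 150% in these data; inconclusive = under 70 cell events counted for the yeast strain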
CIT2-GFP yeast = yeast TOR pathway CIT2-GFP modulation | 0.065% of 320,000 active | GFP response vs DMSO, % at 10 µM | S. cerevisiae CIT2-GFP strain, flow cytometry, 3 h; 100 means same as DMSO wells | AID 2029;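 active = GFP response relative to DMSO above a set limit, near the screen mean plus 3 SD, cut at about 150% in these data; inconclusive = Fewer than 70 cells measured for a yeast strain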;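 note: ratio of well median GFP fluorescence to mean of DMSO wells on the plate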
Large screens that a line does not name were inactive; [ ] = remark or other dose. Rows were chosen to be rich in hits. Some 0.92% of all compounds tested hit in one or more screens of this group.

Fc1ccc(C2CC(c3ccccc3)n3ncnc3N2)cc1 (stereo not given)	AGP1-GFP MLPCN 161, LAP4 TOR yeast 181
CCCN1C(=O)CC(C(=O)OC)=C1C	none
Cc1ccc2nc3c(cc(C(=O)NCc4ccco4)c(=N)n3C3CCCC3)c(=O)n2c1	RPL19A-GFP yeast 26[may fluoresce violet], MEP2 TOR yeast inconclusive, AGP1-GFP MLPCN inconclusive, LAP4 TOR yeast inconclusive, CIT2-GFP yeast inconclusive
Cc1ccc(-n2nnnc2C(Cl)(Cl)c2nnnn2-c2ccc(C)cc2)cc1	LAP4 TOR yeast 168
Cc1cccn2c(=O)c3cc(C#N)c(=NC(=O)c4ccccc4)n(Cc4ccco4)c3nc12	RPL19A-GFP yeast 43.7[may fluoresce violet], MEP2 TOR yeast 256.8[may fluoresce violet], CIT2-GFP yeast inconclusive
CC(=O)N1CCCc2cc(S(=O)(=O)N3CCCC(C(=O)Nc4cccc(C)c4)C3)ccc21 (stereo not given)	RPL19A-GFP yeast inconclusive
COc1cc(/C=N/NC(=O)c2ccc(N(C)S(=O)(=O)c3ccccc3)cc2)cc(OC)c1OC	none
CCOC(=O)N1CCc2c(sc(NC(C)=O)c2C(N)=O)C1	none
Cc1ccc(N(CC(=O)NCc2ccc(F)cc2)C(=O)CCC(=O)Nc2ccccn2)cc1C	RPL19A-GFP yeast 45[may fluoresce violet], MEP2 TOR yeast 564[may fluoresce violet], AGP1-GFP MLPCN inconclusive, CIT2-GFP yeast inconclusive
Cc1ccc(C)c(N(C(=O)c2csnn2)C(C(=O)NC2CCCC2)c2cccnc2)c1 (stereo not given)	none
CCN1CCN(C(CNS(=O)(=O)c2ccccc2)c2cccnc2)CC1 (stereo not given)	none
CCN(CC)C(=O)c1ccc(-c2cccs2)s1	LAP4 TOR yeast 183.9
CC/C(=N/NC(=O)CNc1ccc(Cl)cc1C)c1ccccc1	MEP2 TOR yeast 481[may fluoresce violet], CIT2-GFP yeast inconclusive
CCNc1nc(NCC)n2c(SCC(=O)Nc3ccc(C)cc3Br)nnc2n1	none
CCOC(=O)c1cnc(Cc2ccccc2)[nH]c1=O	none
O=C(Nc1cccnc1)c1ccc(F)c(S(=O)(=O)N2CCOCC2)c1	RPL19A-GFP yeast 28[may fluoresce violet], MEP2 TOR yeast inconclusive, AGP1-GFP MLPCN inconclusive, LAP4 TOR yeast inconclusive, CIT2-GFP yeast inconclusive
CC1C(=O)N(Cc2cccc(F)c2)c2ccccc2N1C(=O)c1ccccc1 (stereo not given)	MEP2 TOR yeast 263[may fluoresce violet], AGP1-GFP MLPCN inconclusive, CIT2-GFP yeast inconclusive
Cc1ccc(S(=O)(=O)N(C)CC(=O)Nc2nnc(CC(C)C)s2)cc1	none
CN1CCc2ccc(NC(=O)c3ccc(C(F)(F)F)cc3)cc2C1	none
O=C(Nc1ccc(NC(=O)c2ccco2)cc1)c1ccco1	none
O=C(CN1C(=O)NC2(CCOc3ccccc32)C1=O)c1ccc[nH]1 (stereo not given)	none
O=C(COc1cccc(NC(=O)c2cccc([N+](=O)[O-])c2)c1)c1ccc(Br)cc1	MEP2 TOR yeast 259[may fluoresce violet], AGP1-GFP MLPCN inconclusive, CIT2-GFP yeast inconclusive
Cc1csc(N)n1	RPL19A-GFP yeast inconclusive, LAP4 TOR yeast 420[may fluoresce red]
CCc1ccc(CNC(=O)C2CC(=O)N(C3CCCC3)C2)cc1 (stereo not given)	none
O=c1cc(-c2ccc(C(F)(F)F)cc2)oc2ccccc12	RPL19A-GFP yeast 44[may fluoresce violet], MEP2 TOR yeast 181[may fluoresce violet], AGP1-GFP MLPCN inconclusive, CIT2-GFP yeast inconclusive
CCOC(=O)Cc1csc(NC(=O)Cn2cnc3c2c(=O)n(C)c(=O)n3C)n1	none
Cc1ccc(NC(=O)COC(=O)Cn2ccc(=O)[nH]c2=O)cc1C	none
COc1cccc(CN2C(=O)C(C)N(C(=O)c3c(F)cccc3F)c3ccccc32)c1 (stereo not given)	none
Cc1ccc(O)c(C(=O)c2coc(=N)c(C(=O)NC(C)C)c2)c1	RPL19A-GFP yeast 22[may fluoresce violet], MEP2 TOR yeast 274[may fluoresce violet], AGP1-GFP MLPCN inconclusive, CIT2-GFP yeast inconclusive
CCCCNC(=O)n1c(SC)nc2ccccc21	MEP2 TOR yeast 379[may fluoresce violet], CIT2-GFP yeast inconclusive
N=c1c(C(=O)NCCc2ccccc2)cc2c(=O)n3ccccc3nc2n1CC1CCCO1 (stereo not given)	RPL19A-GFP yeast 22[may fluoresce violet], MEP2 TOR yeast inconclusive, AGP1-GFP MLPCN inconclusive, LAP4 TOR yeast inconclusive, CIT2-GFP yeast inconclusive
COC(=O)C(NC(=O)c1ccccc1)=C1C=C(C)OC(C)=C1	MEP2 TOR yeast 209[may fluoresce violet], CIT2-GFP yeast inconclusive (no result: AGP1-GFP MLPCN)
Cc1ccc(/C=C2\CCC3=C2OC(N)=C(C#N)C3c2ccc(C)cc2)cc1 (stereo not given)	MEP2 TOR yeast 422[may fluoresce violet], CIT2-GFP yeast inconclusive
O=C(CN1C(=O)CSc2ccc(S(=O)(=O)N3CCOCC3)cc21)NCCCN1CCOCC1	RPL19A-GFP yeast 23[may fluoresce violet], MEP2 TOR yeast inconclusive, AGP1-GFP MLPCN inconclusive, LAP4 TOR yeast inconclusive, CIT2-GFP yeast inconclusive
Cc1cc(C)nc(SCCn2c(N3CC(C)OC(C)C3)nc3c2c(=O)n(C)c(=O)n3C)n1 (stereo not given)	none
CCC(C)NC(=O)c1cc2c(=O)[nH]c3ccc(C)cc3c2s1 (stereo not given)	none
N=c1c(C(=O)NCc2ccco2)cc2c(=O)n3ccccc3nc2n1CC1CCCO1 (stereo not given)	RPL19A-GFP yeast 27[may fluoresce violet], MEP2 TOR yeast 266[may fluoresce violet], AGP1-GFP MLPCN inconclusive, CIT2-GFP yeast inconclusive
COc1ccc(C2Cc3ccccc3C(=O)O2)cc1 (stereo not given)	none
CNc1snc(C)c1C(=O)OCC(=O)NCc1ccccc1OC	none
CC(C)N1C(=O)S/C(=C/c2ccc3c(c2)n(C)c(=O)n3C)C1=O	none
COc1ccc2ccccc2c1/C=N/Nc1cccc(C(=O)O)c1	LAP4 TOR yeast 166.4
O=C(O)c1ccccc1C1=Nc2ccc(O)cc2Oc2cc(O)ccc21	MEP2 TOR yeast 260[may fluoresce violet], CIT2-GFP yeast inconclusive (no result: RPL19A-GFP yeast)
COC(=O)Cn1cc(/C=C/c2cc[n+](C)cc2)c2ccccc21	none
Cc1nc2ccccc2c2oc(C(=O)NC3CC3)cc12	none
Cc1ccc(N(C(=O)c2snc(C(N)=O)c2N)C(C(=O)NCc2ccccc2)c2ccncc2)c(C)c1 (stereo not given)	RPL19A-GFP yeast 38.5[may fluoresce violet], MEP2 TOR yeast 209.6[may fluoresce violet], AGP1-GFP MLPCN inconclusive, CIT2-GFP yeast inconclusive
Cn1cnc([N+](=O)[O-])c1S(=O)(=O)c1cccc(Cl)c1	MEP2 TOR yeast 177
COCC(=O)Nc1sc2c(c1C(=O)OC)CCCC2	none
Cc1cc(NC(=O)c2cccc(S(=O)(=O)N3CCCCC3)c2)no1	none
Cc1ccc(NC(=O)C2CCN(S(=O)(=O)c3cccc4nonc34)CC2)cc1	MEP2 TOR yeast 297[may fluoresce violet], CIT2-GFP yeast inconclusive
Cc1ccccc1N(CC(=O)O)S(C)(=O)=O	MEP2 TOR yeast 229[may fluoresce violet], CIT2-GFP yeast inconclusive (no result: AGP1-GFP MLPCN)
Cc1cc(OCC(=O)OCC(=O)NC2CCCCC2C)ccc1Cl (stereo not given)	none
C#CCOCCOCCOCCNc1nc(N2CCN(C(=O)CCCCCCCCCCNC(=O)[C@H]([C@@H](C)CC)n3cc(CCCCN=C(N)N)nn3)CC2)nc(N2CCN(C(=O)CCCCCCCCCCNC(=O)[C@H](CCCCN)n3cc(C[C@@H](C)CC)nn3)CC2)n1	LAP4 TOR yeast 187.0
CCN(CC)CCCN(C(=O)c1ccc(Br)cc1)c1nc(-c2ccc(OC)cc2)cs1	MEP2 TOR yeast active, AGP1-GFP MLPCN 161, LAP4 TOR yeast 276, CIT2-GFP yeast 160
O=C(O)c1ccc(NS(=O)(=O)c2cc(Cl)sc2Cl)cc1	RPL19A-GFP yeast 41[may fluoresce violet], MEP2 TOR yeast 710[may fluoresce violet], AGP1-GFP MLPCN inconclusive, CIT2-GFP yeast inconclusive
Cc1ccc(NC(=O)CSCC(=O)Nc2cc(Cl)ccc2N2CCOCC2)cc1	none

Screens from PubChem.
